Data from PubChem BioAssay (NCATS).
Records with an inconclusive call do not appear. Entries that show only a call come without a potency. The source made the active and inactive calls. Calls follow the shape of the dose curve; as a rule, active = well fitted inhibition curve with a large enough effect; inconclusive = small, poorly fitted or top-dose-only effect; inactive = flat fitted curve, though single readings scatter.

Each molecule was assayed on MCC-13 (assay: qHTS assay to identify novel small-molecules to repurpose for Merkel cell carcinoma treatment (AID 1296009; also: nearly all actives have a fitted effect of over 60% in size)). Conditions: MCC and control cell lines, CellTiter-Glo viability, 72 h; series mostly up to 46 µM.
Summary of the method: (§1)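 CellTiter-Glo luminescence after 72 hr compound exposure at 37 degree celsius gave cell viability. Libraries NPC and MIPE were run as 8- and 11-point dose responses; RLUs normalized to DMSO (negative) and no-cell (cytotoxicity) controls.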

Structure (SMILES) | Potency
N=C(N)c1ccc(OCCCOc2ccc(C(=N)N)cc2)cc1 | inactive
O=C(OCC(COC(=O)c1cccnc1)(COC(=O)c1cccnc1)COC(=O)c1cccnc1)c1cccnc1 | inactive
O=C(O)c1ccccc1Nc1cc(Cl)ccc1C(=O)O | inactive
CCO[C@H](Cc1ccc(OCCc2ccc(OS(C)(=O)=O)cc2)cc1)C(=O)O | inactive
C=CC[N+]1([C@H]2C[C@H]3[C@@H]4CC[C@H]5C[C@H](OC(C)=O)[C@@H](N6CCCCC6)C[C@]5(C)[C@H]4CC[C@]3(C)[C@H]2OC(=O)CC)CCCCC1 | inactive
CC(CCc1ccc2c(c1)OCO2)NN (stereo not given) | inactive
C[C@@]12CCC[C@H]1[C@@H]1CC[C@H]3C[C@@H](O)CC[C@]3(C)[C@H]1CC2 | inactive
Nc1c[n+](N2CCOCC2)no1 | inactive
CC(C(=O)O)c1ccc(/C=C2\CCCCC2=O)cc1 (stereo not given) | inactive
O=C(CCCCC(=O)Nc1c(I)cc(I)c(C(=O)O)c1I)Nc1c(I)cc(I)c(C(=O)O)c1I | inactive
NC(=O)COCCN1CCN(C(c2ccccc2)c2ccc(Cl)cc2)CC1 (stereo not given) | inactive
C1=CC2C3C=CC(C3)C2C1 (stereo not given) | inactive
CCOC(=O)OCC/C(SC(=O)OCC)=C(\C)N(C=O)Cc1cnc(C)nc1N | inactive
COc1cc(NS(=O)(=O)c2ccc(N)cc2)nc(C)n1 | inactive
CCC(C(=O)NC(=O)NC(C)=O)c1ccccc1 (stereo not given) | inactive
O=P(O)(O)OCC(O)CO (stereo not given) | inactive
CC(=O)OCC(=O)[C@@]1(O)CCC2C3CCC4=CC(=O)CC[C@]4(C)C3[C@@H](O)C[C@@]21C (stereo not given in full) | inactive
Cc1ncc(CO)c(CO)c1O | inactive
C[N+]1(CC2COC(c3ccccc3)(c3ccccc3)O2)CCCCC1 (stereo not given) | inactive
CN1C(=O)c2ccccc2C1=O | inactive

Structure (SMILES) | Potency
Cc1ccc(O)cc1 | inactive
CC1(C)S[C@@H]2[C@H](NC(=O)C(c3ccccc3)S(=O)(=O)O)C(=O)N2[C@H]1C(=O)O (stereo not given in full) | inactive
Cc1nc([N+](=O)[O-])cn1-c1ccc([N+](=O)[O-])cc1 | inactive
OCCCc1ccccc1 | inactive
CN1C(CSCC(F)(F)F)Nc2cc(Cl)c(S(N)(=O)=O)cc2S1(=O)=O (stereo not given) | inactive
Cc1ccccc1N1CCN(CCc2nnc3n2CCCC3)CC1 | inactive
O=C(O)c1[nH]n(-c2ccc(S(=O)(=O)O)cc2)c(=O)c1N=Nc1ccc(S(=O)(=O)O)cc1 | inactive
C[N+](C)(CCOc1ccccc1)Cc1cccs1 | inactive
CC(=O)CC/C=C(\C)CC/C=C(\C)CC/C=C(\C)CCC=C(C)C | inactive
CCCCC(CC)COC(=O)c1ccccc1C(=O)O (stereo not given) | inactive
CC(=O)OCC[N+](C)(C)C | inactive
CCOc1ccc(NS(=O)(=O)c2ccc(N)cc2)nn1 | inactive
CC(C)C(C)(C)C(C)(C)C(C)(C)S | inactive
C=CCOc1cc(Cl)ccc1C(=O)NCCN(CC)CC | inactive
Cn1cc(S(C)=O)c(=O)c2ccc(F)cc21 (stereo not given) | inactive
Nc1nnnn1-c1ccccc1 | inactive
OC[C@]1(O)OC[C@@H](O)[C@H](O)[C@@H]1O | inactive
O=C(O)Cc1ccc(OCCNC[C@H](O)c2ccccc2)cc1 | inactive
O=C(O)c1ccccc1S | inactive

Each molecule was assayed on MCC-26 in the same assay as above. Conditions: MCC and control cell lines, CellTiter-Glo viability, 72 h; series mostly up to 46 µM.
Summary of the method: as §1

Structure (SMILES) | Potency
N=C(N)c1ccc(OCCCOc2ccc(C(=N)N)cc2)cc1 | inactive
O=C(OCC(COC(=O)c1cccnc1)(COC(=O)c1cccnc1)COC(=O)c1cccnc1)c1cccnc1 | inactive
O=C(O)c1ccccc1Nc1cc(Cl)ccc1C(=O)O | inactive
CCO[C@H](Cc1ccc(OCCc2ccc(OS(C)(=O)=O)cc2)cc1)C(=O)O | inactive
C=CC[N+]1([C@H]2C[C@H]3[C@@H]4CC[C@H]5C[C@H](OC(C)=O)[C@@H](N6CCCCC6)C[C@]5(C)[C@H]4CC[C@]3(C)[C@H]2OC(=O)CC)CCCCC1 | inactive
CC(CCc1ccc2c(c1)OCO2)NN (stereo not given) | inactive
C[C@@]12CCC[C@H]1[C@@H]1CC[C@H]3C[C@@H](O)CC[C@]3(C)[C@H]1CC2 | inactive
Nc1c[n+](N2CCOCC2)no1 | inactive
CC(C(=O)O)c1ccc(/C=C2\CCCCC2=O)cc1 (stereo not given) | inactive
O=C(CCCCC(=O)Nc1c(I)cc(I)c(C(=O)O)c1I)Nc1c(I)cc(I)c(C(=O)O)c1I | inactive
NC(=O)COCCN1CCN(C(c2ccccc2)c2ccc(Cl)cc2)CC1 (stereo not given) | inactive
C1=CC2C3C=CC(C3)C2C1 (stereo not given) | inactive
CCOC(=O)OCC/C(SC(=O)OCC)=C(\C)N(C=O)Cc1cnc(C)nc1N | inactive
COc1cc(NS(=O)(=O)c2ccc(N)cc2)nc(C)n1 | inactive
CCC(C(=O)NC(=O)NC(C)=O)c1ccccc1 (stereo not given) | inactive
O=P(O)(O)OCC(O)CO (stereo not given) | inactive
Cc1ncc(CO)c(CO)c1O | inactive
C[N+]1(CC2COC(c3ccccc3)(c3ccccc3)O2)CCCCC1 (stereo not given) | inactive

Structure (SMILES) | Potency
CN1C(=O)c2ccccc2C1=O | inactive
Cc1ccc(O)cc1 | inactive
Cc1nc([N+](=O)[O-])cn1-c1ccc([N+](=O)[O-])cc1 | inactive
OCCCc1ccccc1 | inactive
CN1C(CSCC(F)(F)F)Nc2cc(Cl)c(S(N)(=O)=O)cc2S1(=O)=O (stereo not given) | inactive
Cc1ccccc1N1CCN(CCc2nnc3n2CCCC3)CC1 | inactive
O=C(O)c1[nH]n(-c2ccc(S(=O)(=O)O)cc2)c(=O)c1N=Nc1ccc(S(=O)(=O)O)cc1 | inactive
C[N+](C)(CCOc1ccccc1)Cc1cccs1 | inactive
CC(=O)CC/C=C(\C)CC/C=C(\C)CC/C=C(\C)CCC=C(C)C | inactive
CCCCC(CC)COC(=O)c1ccccc1C(=O)O (stereo not given) | inactive
CC(=O)OCC[N+](C)(C)C | inactive
CCOc1ccc(NS(=O)(=O)c2ccc(N)cc2)nn1 | inactive
CC(C)C(C)(C)C(C)(C)C(C)(C)S | inactive
C=CCOc1cc(Cl)ccc1C(=O)NCCN(CC)CC | inactive
Cn1cc(S(C)=O)c(=O)c2ccc(F)cc21 (stereo not given) | inactive
Nc1nnnn1-c1ccccc1 | inactive
OC[C@]1(O)OC[C@@H](O)[C@H](O)[C@@H]1O | inactive
O=C(O)c1ccccc1S | inactive
